Assay outcomes deposited in PubChem by Broad Institute.
A selection: hits, their analogues and other compounds. The true share with any hit is near 3%.
Statin myotox sup – suppression of simvastatin myotoxicity; AID 602340; C2C12 myotubes + simvastatin, ATP luminescence, 48 h; scaled: DMSO 0, geranylgeraniol control 100; 330,000 compounds, 0.78% hits; rescue of ATP level, % at 7.49 µM;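 active = mean ATP rescue above about 67%, or every replicate alone reaching that limit, limit read from the data, passing the limit was not always enough; inconclusive = no clear call, values can overlap the other calls; inactive = mean under the limit and some replicate under it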;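 note: myotubes were challenged with 10 µM simvastatin during compound exposure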
MITF TRPM1 HTS – activators of MITF-driven TRPM1 promoter activity in SK-MEL-5 cells; SK-MEL-5 TRPM1-promoter luciferase, 24 h; % of positive control, neutral wells = 0; activation, % at 12.5 µM; 300,000 compounds, 0.75% hits; AID 588334;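 active = mean activation of at least 80% with every replicate also reaching 80%; inconclusive = mean reaches 80% but some replicate falls short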
Wnt act – activates Wnt/beta-catenin signaling in a reporter cell assay; activator, plate reader; activation, % at 9.35 µM; 300,000 compounds, 1.2% hits; AID 743398; in the data active = activation above about 30%, passing the limit was not always enough; inconclusive = no clear call, values can overlap the other calls
esBAF inh – blocks esBAF chromatin remodeling in mouse ES cells. Bmi1-luciferase knock-in reporter, 24 h; 100% = twice the neutral-well signal. reporter increase, % at 12.5 µM. 350,000 compounds, 2% hits. AID 602393; in the data active = activation above about 40%; inconclusive = no clear call, values can overlap the other calls;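 note: a rise in the Bmi1 reporter signal indicates esBAF inhibition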
Large screens that a line does not name were inactive.

COc1ccc(S(=O)(=O)Nc2ccccc2OC)cc1NC(=O)c1cc2ccccc2oc1=O	MITF TRPM1 HTS 90 (no result: Statin myotox sup, Wnt act, esBAF inh)
Cc1ccc(S[C@@H](CCN2CC[C@H](C)CCC2=O)c2ccccc2)cc1	none
CCCCCn1ccc(=N)cc1	none (no result: Wnt act)
CSc1nc(-c2ccccc2)cn1-c1ccc(NC(C)=O)cc1	none (no result: Statin myotox sup, esBAF inh)
Cc1nc2sc3c(c2c(=O)o1)CCC3	none (no result: MITF TRPM1 HTS, Wnt act)
CCN(CCCNC(=O)C1CCC(=O)N1C(C)C)c1cccc(C)c1 (stereo unspecified)	Statin myotox sup 126 (no result: Wnt act)
CNC(=O)C[C@@H]1CC[C@H]2[C@@H](COc3ccc(NC(=O)Nc4c(C)noc4C)cc3C(=O)N2C)O1	none (no result: MITF TRPM1 HTS, Wnt act)
C[C@@H]1CCCCO[C@H](CN(C)C(=O)Nc2ccc(C(F)(F)F)cc2)[C@@H](C)CN([C@@H](C)CO)C(=O)c2cc(NS(=O)(=O)c3ccc(Cl)cc3)ccc2O1	none (no result: Statin myotox sup, MITF TRPM1 HTS, Wnt act)
COc1ccc(Cl)cc1NC(=S)NCc1ccccn1	none (no result: Statin myotox sup, esBAF inh)
O=C1C(=C(O)c2ccccc2)C(=O)c2ccccc21	none
C[C@@H]1CCCCO[C@@H](CN(C)C(=O)c2ccncc2)[C@@H](C)CN([C@H](C)CO)C(=O)c2cc(NS(=O)(=O)c3ccc(Cl)cc3)ccc2O1	none (no result: Statin myotox sup, MITF TRPM1 HTS, Wnt act)
CCOc1ccc(NC(=S)NNc2ccnc3cc(Cl)ccc23)cc1	none (no result: Statin myotox sup, esBAF inh)
O=C(OCC(=O)N1CCCc2ccccc21)c1ccccc1[N+](=O)[O-]	MITF TRPM1 HTS 83.6, esBAF inh 110.6
CC1CCN(c2ccc(NC(=O)c3ccc(Br)o3)cc2)CC1	Wnt act inconclusive, esBAF inh 56
Cc1cccnc1NC(=O)Nc1ccccc1	MITF TRPM1 HTS inconclusive
COc1ccc(-c2c(C)nn(-c3ccccc3)c2N)cc1OC	none (no result: Wnt act)
C[C@@H]1CN([C@H](C)CO)C(=O)Cc2cc(NS(C)(=O)=O)ccc2O[C@@H]1CN(C)Cc1ccc(Cl)c(Cl)c1	Statin myotox sup 108 (no result: MITF TRPM1 HTS, Wnt act)
O=C(c1ccc(-c2ccccc2Cl)o1)N1CCN(S(=O)(=O)c2cccs2)CC1	MITF TRPM1 HTS 87 (no result: Statin myotox sup, esBAF inh)
O=C(Nc1ccc(/C=C/c2nc3ccccc3o2)cc1)c1c(F)cccc1F	none
CCN(C(=O)c1cc2c(=O)n3ccccc3nc2s1)C1CCCCC1	esBAF inh 58
CO[C@H]1CN(C)C(=O)c2ccc(NC(=O)C3CCCC3)cc2OC[C@@H](C)N(S(C)(=O)=O)C[C@@H]1C	none (no result: MITF TRPM1 HTS, Wnt act)
c1ccc(-c2cc3nc(NCc4ccc5c(c4)OCO5)ccn3n2)cc1	esBAF inh 52 (no result: MITF TRPM1 HTS)
Cc1cc(O)c(NC(=O)c2cccc([N+](=O)[O-])c2)cc1C	Wnt act 30
COc1cccc(S(=O)(=O)Nc2ccc3c(c2)C(=O)N(C)[C@@H]2CC[C@@H](CC(=O)O)O[C@H]2CO3)c1	none (no result: MITF TRPM1 HTS, Wnt act)
COc1ccc(N2CC(NC(=O)NC(C)(C)C)CC2=O)cc1 (stereo unspecified)	none (no result: Statin myotox sup, esBAF inh)
O=C(COc1ccccc1)c1ccccc1	esBAF inh 46
NS(=O)(=O)c1ccc2nc(NC(=O)Nc3ccccc3F)sc2c1	Wnt act 43
C[C@H](CO)N1C[C@H](C)[C@@H](CN(C)Cc2ccc(Cl)c(Cl)c2)Oc2ccc(NS(C)(=O)=O)cc2CC1=O	Statin myotox sup 92 (no result: MITF TRPM1 HTS, Wnt act)
Cc1c(-c2nc(N)nc(Nc3ccc(F)cc3)n2)oc2ccccc12	esBAF inh 62 (no result: Statin myotox sup)
COc1ccc(NC(=O)Nc2ccc3c(c2)CCC3)cc1OC	none (no result: Statin myotox sup, esBAF inh)
O=C(C[C@@H]1CC[C@@H]2NC[C@H](O)COC[C@H]2O1)NCc1ccc(Oc2ccccc2)cc1	none (no result: MITF TRPM1 HTS, Wnt act)
COC(=O)c1c(C)oc2ccc(NS(=O)(=O)c3cc(OC)ccc3OC)cc12	Statin myotox sup 121 (no result: Wnt act)
C=CCc1cccc(OC)c1OCCOCCNCCO	Statin myotox sup 83
C[C@@H]1CN([C@@H](C)CO)S(=O)(=O)c2ccc(-c3cncnc3)cc2O[C@@H]1CN(C)Cc1cccnc1	none (no result: MITF TRPM1 HTS, Wnt act)
CC(C)NC(=O)N(C)C[C@H]1OCCCC[C@@H](C)Oc2ccc(NC(=O)c3ccncc3)cc2C(=O)N([C@@H](C)CO)C[C@@H]1C	none (no result: MITF TRPM1 HTS, Wnt act)
CCCC#Cc1ccc2c(c1)O[C@@H](CN(C)Cc1ccc3c(c1)OCO3)[C@@H](C)CN([C@@H](C)CO)S2(=O)=O	none (no result: MITF TRPM1 HTS, Wnt act)
CCCC(=O)Nc1ccc2c(c1)OC[C@@H](C)N(C(=O)CC1CC1)C[C@@H](C)[C@@H](OC)CN(C)C2=O	none (no result: MITF TRPM1 HTS, Wnt act)
Cc1sc(NC(=O)C2CCCCC2)c(C#N)c1-c1ccccc1	Wnt act 42, esBAF inh 93
O=C(COc1cccc(Oc2ccccc2)c1)Nc1ncccn1	Statin myotox sup 107 (no result: Wnt act)
Cc1ccc(C(=O)N(c2ccccn2)C(C)c2ccco2)cc1C (stereo unspecified)	Statin myotox sup 123, esBAF inh inconclusive
C[C@@H]1CN([C@H](C)CO)C(=O)c2cc(NS(=O)(=O)c3cn(C)cn3)ccc2O[C@@H](C)CCCCO[C@@H]1CN(C)C(=O)C1CCCCC1	none (no result: Statin myotox sup, MITF TRPM1 HTS, Wnt act)
Cc1ccccc1N1C(N)=NC(N)=NC1(C)C	none
Cc1oc2cc(O)cc(C)c2c(=O)c1-c1cnn(-c2ccccc2)c1	Statin myotox sup 89 (no result: MITF TRPM1 HTS)
O=C(c1ccccc1)n1c2ccccc2c(=O)n1-c1ccccc1CCl	esBAF inh 87 (no result: MITF TRPM1 HTS, Wnt act)
Clc1ccc(-n2nnc(-c3nccs3)n2)cc1Cl	Wnt act inconclusive
CC(=O)Nc1ccc2nc(NC(=O)c3ccc([N+](=O)[O-])o3)sc2c1	Statin myotox sup 114 (no result: MITF TRPM1 HTS)
Cc1nnc(SCc2nc3ccccc3s2)n1N	none (no result: Statin myotox sup, esBAF inh)
Cc1ccc(NC(=O)c2ccc(Nc3ccccc3F)nc2)cc1	Wnt act 38 (no result: Statin myotox sup, esBAF inh)
CC(C)NC(=O)N[C@@H]1C=C[C@H](CC(=O)N2CCCCC2)O[C@H]1CO	none (no result: MITF TRPM1 HTS, Wnt act)
CCOCCCNC(=O)c1ccccc1OC1CCN(S(C)(=O)=O)CC1	none (no result: Statin myotox sup, esBAF inh)
COc1ccc(/C=C/C(=O)c2ccc[nH]2)cc1OC	esBAF inh 53
Cc1nc2ccc(NC(=O)N(C)c3ccccc3)cc2s1	none (no result: Statin myotox sup, Wnt act, esBAF inh)
CC1=CCn2c(=O)c3ccccc3c(=O)n2C1	Statin myotox sup 125
Cc1noc(C)c1NC(=O)Nc1cccc2c1O[C@H](CN(C)Cc1ccc(-c3ccccc3)cc1)[C@@H](C)CN([C@@H](C)CO)C2=O	Statin myotox sup 98 (no result: MITF TRPM1 HTS, Wnt act)
COCC(=O)N(C)C[C@H]1Oc2cc(C3=CCCCC3)ccc2S(=O)(=O)N([C@@H](C)CO)C[C@@H]1C	none (no result: MITF TRPM1 HTS, Wnt act)
C/C(=N/NC(=O)c1cc(C(C)C)[nH]n1)c1cccs1	Wnt act 33
C[C@H]1CN([C@@H](C)CO)C(=O)Cc2cc(NS(C)(=O)=O)ccc2O[C@@H]1CN(C)Cc1ccc(Cl)c(Cl)c1	none
Cc1ccc(S(=O)(=O)NCCN=C(CN2CCCC2)NS(=O)(=O)c2ccc(C)cc2)cc1	Statin myotox sup 112
C[C@@H]1CCCCO[C@@H](CN(C)C(=O)NC2CCCCC2)[C@@H](C)CN([C@@H](C)CO)C(=O)c2cc(NC(=O)Nc3ccccc3)ccc2O1	none (no result: Statin myotox sup, MITF TRPM1 HTS, Wnt act)
COc1cc(C)ccc1OCCCOc1ccccc1Cl	MITF TRPM1 HTS 126, esBAF inh 71 (no result: Wnt act)
O=C(Nc1ccc([N+](=O)[O-])cc1)c1cccc([N+](=O)[O-])c1	Wnt act 40 (no result: MITF TRPM1 HTS)
CCC(=O)Nc1ccc2c(c1)C(=O)N(C)C[C@@H](OC)[C@H](C)CN(CC1CC1)[C@H](C)CO2	none (no result: MITF TRPM1 HTS, Wnt act)
C[C@@H]1CN([C@H](C)CO)S(=O)(=O)c2ccc(C3=CCCCC3)cc2O[C@@H]1CN(C)Cc1ccccc1F	none (no result: MITF TRPM1 HTS, Wnt act)
Cc1ccc(-c2ccc([C@@H]3[C@@H](CO)N4CCCCN(C(=O)c5ccc(F)cc5)C[C@@H]34)cc2)cc1	none (no result: MITF TRPM1 HTS, Wnt act)
CC(=O)Nc1ccc(/C(C)=N/NC(=O)c2ccc(CN3CCOCC3)cc2)cc1	none (no result: Statin myotox sup, esBAF inh)
Cc1ccc(/C=C(\C#N)C(=O)Nc2ccccn2)o1	MITF TRPM1 HTS 103, esBAF inh 63
CC=Cc1ccc2n(c1=O)C[C@@H]1[C@@H](CO)[C@H](C(=O)NCCC)[C@H]2N1C(=O)c1ccccc1 (mixture of isomers)	none (no result: MITF TRPM1 HTS, Wnt act)
O=c1[nH]c(S)nc2sc3c(c12)CCCC3	none (no result: MITF TRPM1 HTS, Wnt act)
Clc1ccc(-n2nnc(-c3ncc[nH]3)n2)cc1Cl	MITF TRPM1 HTS inconclusive, esBAF inh 62
